Test results from PubChem BioAssay (EPA / NIEHS).
Calls of active or inactive are those of the source. The calls were made as follows: active = hit-call score of the fitted dose curve at least 0.9, where 1 is the maximum; inactive = score below 0.9.

Test: ATG_MRE_CIS: Attagene CIS-FACTORIAL HepG2 Assay for human Metal Responsive Element (MRE) (AID 2282954)
Conditions: HepG2 MRE cis-reporter transcription, Attagene multiplex; actives raise or lower the signal
Description: ATG_CIS is a cell-based, multiplexed-readout assay that uses HepG2, a human liver cell line, with measurements taken at 24 hours after chemical dosing in a 24-well plate.ATG_MRE_CIS is one of 52 assay component(s) measured or calculated from the ATG_CIS assay. It is designed to make measurements of mRNA induction, a form of inducible reporter, as detected with fluorescence intensity signals by Reverse transcription polymerase chain reaction (RT-PCR) and Capillary electrophoresis technology.Data from the assay component ATG_MRE_CIS was analyzed into 1 assay endpoint. This assay endpoint, ATG_MRE_CIS, was analyzed with bidirectional fitting relative to DMSO as the negative control and baseline of activity. Using a type of inducible reporter, measures of mRNA for gain or loss-of-signal activity can be used to understand the reporter gene at the transcription factor-level as they relate to the gene MTF1. Furthermore, this assay endpoint can be referred to as a primary readout, because this assay has produced multiple assay endpoints where this one serves a reporter gene function. To generalize the intended target to other relatable targets, this assay endpoint is annotated to the dna binding intended target family, where the subfamily is zinc finger.
Human liver HepG2 cells are transiently transfected with multiple reporter transcription units (MRTUs) in 6-well plates using FuGene 6 reagent (Roche; 3 ml FuGene/1 mg DNA). The MRTU constructs are regulated by a cis-regulating element (promoter). […] A major difference between the CIS and TRANS system is that in CIS activities of endogenous TFs are measured, whereas the TRANS assay evaluates changes in activities of exogenous, chimeric NR-Gal4 proteins. […] At the end of 24 hour incubation, total RNA was isolated using TriZol reagent (Invitrogen). The isolated RNA is then reverse-transcribed using oligo(dT) primer and Mo-MLV reverse transcriptase (Invitrogen) with DNAse I (Ambion) treatment for 30 min. The one-tenth of the produced cDNA was amplified by PCR using Taq DNA polymerase (Invitrogen) and two reporter sequence-specific primers. The PCR products were fluorescently labeled by primer extension with 6-arboxyfluorescein (6-FAM) 5'-labeled reporter sequence-specific primer (2 min at 95 C, 20 s at 68 C and 10 min at 72 C) and these products were digested with 5U of HpaI (New England Biolabs) for 2h at 37 C. The fragments were purified using Qiaquick PCR columns (Qiagen), analyzed on an ABI 3130xL genetic analyzer (Applied Biosystems) with peak positions identified by using a set of X-rhodamine (ROX)-labeled MapMarker1000 molecular weight standards (BioVentures). The raw capillary electrophoresis data was processed using Attagraph software (Attagene).
For CCCCCCCC(=O)OCCCCCC, the outcome was “inactive”.
For CCc1cc(Cc2cc(CC)cc(C(C)(C)C)c2O)c(O)c(C(C)(C)C)c1, the AC50 was 18.1 µM (active).
With CC(C)(C)OC(=O)c1ccc(O)cc1 the AC50 was 100 µM (active).
In the case of Cc1cccc(Nc2ccccc2)c1, the AC50 is reported as 135 µM (active).
For O=C(O)CNc1ccccc1, the outcome was “inactive”.
With C=C(C)[C@H]1CC=C(C)C(=O)C1 the outcome was “inactive”.
In the case of CC(C)=CCCC(C)CC(=O)O (stereo not given), the outcome is reported as “inactive”.
With NCC1CCCC(CN)C1 (stereo not given) the outcome was “inactive”.
With CCCCCCCCCCCCCCN(CCO)CCO the outcome was “inactive”.
With O=CCc1ccccc1 the outcome was “inactive”.
For Clc1cc(Cl)c(-c2c(Cl)c(Cl)cc(Cl)c2Cl)cc1Cl, the AC50 was 29.1 µM (active).
With OCC(O)c1ccccc1 (stereo not given) the outcome was “inactive”.
In the case of CC(C)Nc1nc(N)nc(Cl)n1, the outcome is reported as “inactive”.
With CCOC(=O)CC(C)O (stereo not given) the outcome was “inactive”.
With BrCc1cccc(Oc2ccccc2)c1 the outcome was “inactive”.
For COS(=O)(=O)O, the outcome was “inactive”.
With CC(C)OCCO the outcome was “inactive”.
In the case of CC(C)(CO)[C@@H](O)C(=O)NCCC(=O)O, the outcome is reported as “inactive”.
For C1=CC2C3C=CC(C3)C2C1 (stereo not given), the outcome was “inactive”.
In the case of O=P(O)(O)O, the outcome is reported as “inactive”.
In the case of C=C(C)[C@@H]1CC=C(C)C(=O)C1, the outcome is reported as “inactive”.
With CC(=O)c1c(C)c([N+](=O)[O-])c(C(C)(C)C)c([N+](=O)[O-])c1C the AC50 was 11.5 µM (active).
With CN(C)CCOc1ccc(/C(=C(/CCCl)c2ccccc2)c2ccccc2)cc1 the outcome was “inactive”.
For O=C(Nc1ccc2c(O)c(N=Nc3ccc(N=Nc4ccc(S(=O)(=O)O)cc4)cc3)c(S(=O)(=O)O)cc2c1)c1ccccc1, the outcome was “inactive”.
With C=C(C)C1CC=C(C)C(=O)C1 (stereo not given) the outcome was “inactive”.
With CCC(C)=O the outcome was “inactive”.
In the case of CCOC(=O)CN, the outcome is reported as “inactive”.
For OCC#CCO, the outcome was “inactive”.
In the case of CCOc1ccc(N=Nc2ccc(C=Cc3ccc(N=Nc4ccc(OCC)cc4)cc3S(=O)(=O)O)c(S(=O)(=O)O)c2)cc1, the outcome is reported as “inactive”.
For CCCC(=O)c1ccccc1, the outcome was “inactive”.
For CCCCCCCCc1ccc(S(=O)(=O)O)cc1, the outcome was “inactive”.
In the case of CC(C)(C)CC(C)(C)c1ccc(OCCOCC[N+](C)(C)Cc2ccccc2)cc1, the AC50 is reported as 8.35 µM (active).
For CC1C2CC(CC2C2CCCC(O)C2)C1(C)C (stereo not given), the outcome was “inactive”.
For CC(C=O)Cc1ccc(C(C)(C)C)cc1 (stereo not given), the outcome was “inactive”.
In the case of Cc1ccc(S(N)(=O)=O)cc1, the outcome is reported as “inactive”.
With Cc1[nH]c(=O)c(C#N)cc1-c1ccncc1 the outcome was “inactive”.
In the case of CS(C)=O, the outcome is reported as “inactive”.
In the case of C=C[Si]1(C)O[Si](C)(C=C)O[Si](C)(C=C)O[Si](C)(C=C)O1 (stereo not given), the outcome is reported as “inactive”.
With C=CCOC(=O)CCCCCC the outcome was “inactive”.
In the case of COc1ccc(N=Nc2cc(C)c(N=Nc3ccc(S(=O)(=O)O)cc3)cc2OC)cc1, the outcome is reported as “inactive”.
